These results are taken from PubChem BioAssay (NCI).

This is part of a sample that, as a whole, favours compounds with a hit. Of some 83,000 tested, about 20% had one in any assay.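 Each cell line was grown in a 96-well plate and treated with one concentration of compound for 48 hours. Values below 10 were considered active.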 Values without a mark were called inactive. Activity calls are given as the source filed them.

Some test systems named below: NCI-H23 lung; NCI-H226 lung; NCI-H322M lung; HOP-62 NSCLC; NCI-H460 lung; NCI-H522 lung; A549/ATCC NSCLC; 786-0 renal; COLO 205 colon; DU-145 prostate.
Common to all, as to experiment: NCI-60 one-dose screen, 48 h (100 = growth as untreated, 0 = no growth, -100 = all killed)
What all share (details): 10 µM

As for `COc1cc(CNc2ccccc2C(=O)N2CCN(C(=O)c3cc(-c4cc(OC)c(OC)c(OC)c4)n4nc(-c5ccccc5)cc4n3)CC2)cc(OC)c1OC`, the growth in the assay on NCI-H23 lung is 61.7%; in the assay with NCI-H226 lung, 76.5%; in the assay with NCI-H322M lung it was 43.7%; in the assay with HOP-62 NSCLC, 53.9%; in the assay with NCI-H460 lung, 11.7%; with NCI-H522 lung, 7.02% (active). For the same compound, the growth in the assay on A549/ATCC NSCLC was 37.8%; in the assay with 786-0 renal, 50.8%; with COLO 205 colon it was 46.8%; in the assay with DU-145 prostate it was 67.7%.

With `COc1ccc(/C=C2/CN(C(=O)c3ccccc3F)C/C(=C\c3ccc(OC)cc3)C2=O)cc1`, the growth in the assay with NCI-H23 lung was 73.6%; in the assay on NCI-H226 lung, 57.8%; in the assay with NCI-H322M lung, 82.9%; in the assay with HOP-62 NSCLC, 75.8%; in the assay with NCI-H460 lung, 94%; with NCI-H522 lung, 38.3%. For the same compound, the growth in the assay with A549/ATCC NSCLC is 63.2%; with 786-0 renal it was 56.9%; in the assay on COLO 205 colon, 59.1%; with DU-145 prostate, 42.1%.

In the case of `O=C(Nc1cccc(-n2cc(-c3ccncc3)c(-c3ccc(O)c(Cl)c3)n2)c1)Nc1cccc(C(F)(F)F)c1`, the growth was -5.75% (active) in the assay with NCI-H23 lung; 57.5% in the assay on NCI-H226 lung; -10.3% (active) in the assay on NCI-H322M lung; -3.45% (active) in the assay with HOP-62 NSCLC; -4.53% (active) in the assay with NCI-H460 lung; -6.25% (active) in the assay on NCI-H522 lung. Besides, the growth in the assay on A549/ATCC NSCLC was -6.05% (active); with 786-0 renal, 14.9%; in the assay on COLO 205 colon it was 22.7%; in the assay with DU-145 prostate, 12.8%.

Regarding `Cn1c([N+](=O)[O-])cnc1/C=C1\Oc2ccc(Cl)cc2C1=O`, the growth was -12.7% (active) in the assay with NCI-H23 lung; -27.2% (active) in the assay with NCI-H226 lung; 11.4% in the assay with NCI-H322M lung; -17.2% (active) with HOP-62 NSCLC; -44.3% (active) in the assay on NCI-H460 lung; -50.3% (active) in the assay on NCI-H522 lung. The growth was -40.9% (active) in the assay with A549/ATCC NSCLC, -23.2% (active) with 786-0 renal, -41.6% (active) with COLO 205 colon and -17.1% (active) in the assay with DU-145 prostate.

In the case of `COc1ccc(-c2nsc3c2NC(=O)CC3c2ccc(F)cc2)cc1` (stereo not given), the growth is 59.5% in the assay on NCI-H23 lung; 75.2% in the assay on NCI-H226 lung; 39.6% in the assay on NCI-H322M lung; 44.3% in the assay on HOP-62 NSCLC; 17.2% in the assay on NCI-H460 lung; 3.06% (active) in the assay with NCI-H522 lung. In addition, the growth in the assay on A549/ATCC NSCLC is 27.2%; in the assay with 786-0 renal it was 57.5%; in the assay on COLO 205 colon, 9.44% (active); in the assay on DU-145 prostate, 58.7%.

With `CN(C)CCN1C(=O)c2cccc3cc(N)cc(c23)C1=O`, the growth in the assay with NCI-H23 lung is 31.5%; in the assay on NCI-H226 lung, -30.3% (active); in the assay with NCI-H322M lung, 29.4%; in the assay with HOP-62 NSCLC, 34%; in the assay with NCI-H460 lung, 0.597% (active); with NCI-H522 lung, -28.3% (active). The growth was 12% in the assay on A549/ATCC NSCLC, 25.7% in the assay on 786-0 renal, 26.2% in the assay on COLO 205 colon and 4.45% (active) in the assay on DU-145 prostate.

Turning to `CCN(CC)Cc1cc(Nc2ccnc3cc(Cl)ccc23)ccc1OC`, the growth in the assay with NCI-H23 lung was 87.8%; with NCI-H226 lung, 105%; with NCI-H322M lung, 99%; with HOP-62 NSCLC it was 88%; in the assay on NCI-H460 lung it was 90.1%; in the assay on NCI-H522 lung it was 69.3%. For the same compound, the growth is 89.6% in the assay on A549/ATCC NSCLC, 97.4% in the assay on 786-0 renal, 62.4% in the assay on COLO 205 colon and 107% in the assay on DU-145 prostate.

On to `N#Cc1ncc(-c2cc(F)c(F)c(F)c2)c(NC2CCCCCC2)n1`, for which the growth with NCI-H23 lung is 92.9%; in the assay with NCI-H226 lung, 94.6%; in the assay with NCI-H322M lung, 105%; with HOP-62 NSCLC it was 100%; in the assay on NCI-H460 lung, 95.7%; with NCI-H522 lung, 94.8%. Also, the growth in the assay on A549/ATCC NSCLC is 95.8%; in the assay with 786-0 renal, 101%; in the assay on COLO 205 colon, 88.5%; with DU-145 prostate, 108%.

Take `COc1cc(NC(=O)CCSc2nc3ccc(C)cc3c(=O)n2Cc2ccccc2)cc(OC)c1OC`: the growth was 108% with NCI-H23 lung; 27.4% in the assay on NCI-H226 lung; 71.9% in the assay with NCI-H322M lung; 9.27% (active) in the assay on HOP-62 NSCLC; 48.3% with NCI-H460 lung; 65.2% with NCI-H522 lung. For the same compound, the growth was 42.6% in the assay with A549/ATCC NSCLC, 72.6% in the assay on 786-0 renal, 112% in the assay on COLO 205 colon and 83.6% with DU-145 prostate.

As for `COc1ccc(-c2nn(-c3cccc(NC(=O)Nc4cccc(C(F)(F)F)c4)c3)cc2-c2ccncc2)cc1Cl`, the growth with NCI-H23 lung is 5.45% (active); with NCI-H226 lung it was 25.7%; in the assay on NCI-H322M lung, 24.4%; in the assay with HOP-62 NSCLC it was 25.2%; with NCI-H460 lung, 2.43% (active); in the assay on NCI-H522 lung, -6.94% (active). Besides, the growth in the assay on A549/ATCC NSCLC is 7.5% (active); in the assay with 786-0 renal it was 24.2%; in the assay with COLO 205 colon it was 1.37% (active); with DU-145 prostate, 22%.

With `O=C(O)CC(Cl)C(Cl)CC(=O)O` (stereo not given), the growth is 102% in the assay with NCI-H23 lung; 119% with NCI-H226 lung; 93.1% with NCI-H322M lung; 110% with HOP-62 NSCLC; 101% with NCI-H460 lung; 86.3% with NCI-H522 lung. Besides, the growth in the assay on A549/ATCC NSCLC was 94.6%; in the assay with 786-0 renal, 101%; with COLO 205 colon it was 112%; in the assay on DU-145 prostate it was 106%.

On to `O=C(Nc1ccncc1)C(=O)c1cn(S(=O)(=O)c2ccc(F)cc2)c2ccccc12`, for which the growth was 36.8% in the assay on NCI-H23 lung; 53.7% with NCI-H226 lung; 84.9% in the assay with NCI-H322M lung; 36.2% with HOP-62 NSCLC; 74.7% in the assay on NCI-H460 lung; 0.626% (active) with NCI-H522 lung. In addition, the growth in the assay on A549/ATCC NSCLC was 82.3%; in the assay with 786-0 renal it was 43.9%; with COLO 205 colon, 103%; in the assay on DU-145 prostate, 32%.
